Compound activity (PubChem)
BoNT-F LC inh: BoNT/F light chain protease inhibitors, primary screen, biochemical, flow cytometry, MLPCN library; Botulinum neurotoxin type F light chain protease (Clostridium botulinum); Multiplex microsphere protease cleavage assay; inhibition, % at 10 µM; hit rate 0.22% among 360,000; AID 588497, 2011; in the data active = inhibition above about 35%, passing the limit was not always enough; inconclusive = no clear call, values can overlap the other calls; also: plate controls were buffer without enzyme for full effect and enzyme alone for no effect
Anthrax LF inh2: Bacillus anthracis LF protease inhibitors, primary screen, biochemical, multiplex microsphere, MLPCN library; multiplex microsphere protease cleavage assay; inhibition, % at 10 µM; AID 588501, 2011; hit rate 0.12% among 360,000; also: plate controls were buffer without enzyme for full effect and enzyme alone for no effect
BoNT A protease: BoNT/A light chain protease inhibitors, primary screen, biochemical, flow cytometry, MLPCN library; Botulinum neurotoxin type A light chain protease (Clostridium botulinum A str. ATCC 3502); multiplex microsphere protease substrate cleavage; inhibition, % at 10 µM; hit rate 0.17% among 360,000; also: plate controls were buffer without enzyme for full effect and enzyme alone for no effect
MazEF act: activators of E. coli MazEF toxin-antitoxin RNase, primary screen, biochemical, fluorescence, uHTS. Endoribonuclease toxin MazF (Escherichia coli (strain K12)), P0AE70. FAM/BHQ RNA-DNA oligo cleavage fluorescence, 5 h. activation, % at 20 µM. hit rate 0.32% among 350,000. AID 504720, 2011; in the data active = activation above about 50%
Target sequence (P0AE70 whole entry, looked up): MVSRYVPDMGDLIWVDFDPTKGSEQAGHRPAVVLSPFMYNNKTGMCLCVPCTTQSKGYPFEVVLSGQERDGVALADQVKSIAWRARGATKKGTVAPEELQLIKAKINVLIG
Bead autofluor: flagged as autofluorescent in microsphere protease counterscreen; compound autofluorescence counterscreen, microsphere flow cytometry; stronger effect = higher value; fluorescence intensity (concentration not given with the values); hit rate 3.1% among 360,000; AID 624483; in the data active = fluorescence intensity above about 16000; inconclusive = no clear call, values can overlap the other calls
Active calls of the source: *; ? = inconclusive; nt = not tested or not shown. Compounds with a hit are over-represented: about 3.6% of the library has one in this group of screens. Rule as the data show it, unless noted: active = inhibition above about 30%; inconclusive = no clear call, values can overlap the other calls; inactive = below that.

SMILES | BoNT-F LC inh | Anthrax LF inh2 | BoNT A protease | MazEF act | Bead autofluor
COC(=O)C1=C(O)C(C(=O)OC)C(c2ccc(C)cc2)C(C#N)(C#N)C1c1ccc(C)cc1 (configuration not stated) | -12 | 1 | -9 | 5 | 22296*
CCC(=O)N(C)C[C@@H]1Oc2ncc(Br)cc2C(=O)N([C@H](C)CO)C[C@H]1C | -9 | -4 | 0 | 1 | 3936
CC1(C(=O)NS(=O)(=O)c2ccc(C#N)cc2)CCN1C(=O)Cc1ccccc1Cl (configuration not stated) | 0 | 5 | 0 | nt | 3726
COC(=O)C1=C(C)NC(=O)C1(NS(=O)(=O)c1ccc(NC(C)=O)cc1)C(F)(F)F (configuration not stated) | -4 | -2 | -2 | 4 | 19985*
COc1ccc(C2CC(=O)C3=C(C2)NC(C)=C(C(=O)Nc2ccccc2C)C3c2coc3ccc(C)cc3c2=O)cc1OC (configuration not stated) | -1 | -2 | ? | 0 | 23361*
COc1ccc(-c2oc3ncn4nc(COc5ccccc5)nc4c3c2-c2ccc(OC)cc2)cc1 | -4 | -2 | 1 | 46 | 15978
Cc1cc(C)cc(NC(=O)CCCN2C(=O)C(c3ccccc3)Oc3cccnc32)c1 (configuration not stated) | 1 | 0 | 0 | 8 | 5505
O=C(O)CCn1nnc(-c2cccs2)n1 | nt | nt | nt | 3 | nt
CC(C)N(C(=O)CSc1nnc(-c2cc3ccccc3cc2O)n1Cc1ccco1)C(C)C | -1 | 1 | ? | -5 | 20006*
COc1ccc(Cc2nc3ccc(S(=O)(=O)N4CCOCC4)cc3[nH]2)cc1OC | -3 | 0 | -1 | 1 | 24349*
CCOC(=O)C1=CCN(S(=O)(=O)c2cccc(Cl)c2)C1c1ccc(Br)cc1 (configuration not stated) | 2 | 6 | 0 | nt | 6085
O=C(O)/C=C/c1ccc(-n2ccnc2)cc1 | -8 | -2 | -2 | 2 | 4720
CCn1cc(C(=O)N2CC(C)CC(C)C2)c(=O)c2cc(S(=O)(=O)N(C)C)ccc21 (configuration not stated) | -10 | -2 | -1 | 9 | 4547
COc1ccc(C2C(C(=O)Nc3cccnc3)=C(C)Nc3nc(-c4cccs4)nn32)cc1 (configuration not stated) | -2 | -2 | 0 | 2 | 21944*
COc1ccccc1OCCNC1CCCC1 | 2 | 3 | 0 | -5 | 21707*
COc1ccc(S(=O)(=O)NC(C)C(=O)NCCN2CCOCC2)cc1Cl (configuration not stated) | 10 | -1 | -3 | 3 | 3604
CCc1nnc(NS(=O)(=O)c2ccc(NC(=O)c3ccc(C#N)cc3)cc2)s1 | -9 | 4 | -2 | -3 | 3919
COc1cccc(-n2nnnc2SCC(=O)Nc2ccccc2OC)c1 | ? | 3 | 0 | -1 | 3373
COc1ccc(-n2c(SCC(=O)Nc3ccccc3OC)nc(O)c(Cc3ccccc3)c2=O)cc1 | 3 | 0 | 0 | 0 | 4423
Cc1cccc(C)c1NC(=O)Cn1nc(-c2ccccc2)nc1-c1ccccc1 | ? | ? | ? | -16 | ?
COc1ccc(Cl)cc1C(=O)NC1CC(C)(C)NC(C)(C)C1 | 2 | 0 | 0 | 13 | 3630
CS(=O)(=O)Nc1ccccc1C(=O)Nc1cc(Cl)cc(Cl)c1 | -3 | -2 | -2 | -1 | 20510*
COc1ccc(S(=O)(=O)N(C)c2ccc(C(=O)N3CCN(c4ccccc4)CC3)cc2)cc1OC | -12 | -3 | -2 | 6 | 6697
O=C(O)c1cccc(Nc2nc(-c3ccc([N+](=O)[O-])cc3)nc3ccccc23)c1 | 4 | -5 | 0 | 0 | 3846
O=c1c(O)c(-c2ccccc2)oc2ccccc12 | 12 | 24 | 16 | 0 | 5182
O=C(c1ccc2c(=O)n3c(nc2c1)CCCCC3)N1CCN(c2ccccc2)CC1 | 8 | -8 | 3 | 4 | 1683
O=C(COc1ccc(N2CC(C(=O)O)CC2=O)cc1)Nc1cccc(C(F)(F)F)c1 (configuration not stated) | -1 | 1 | ? | 3 | 23245*
CCOc1ccc(C2C(=O)N(C3CCCCC3)CC(=O)N2CC2CCCO2)cc1OC (configuration not stated) | -14 | 0 | -1 | -4 | 11195
COc1ccc(NC(=S)Nc2cccc3cnccc23)cc1 | -15 | -3 | -1 | 70* | 2376
